Sampled rows, rich in hits. Any-hit rate of the full collection: about 2%.
ID4 binder = binders of human ID4 protein, primary screen, biochemical, small molecule microarray, single point; Flag-ID4 binding, fluorescence F/B; 1.2% of 31,000 active; calls only; DNA-binding protein inhibitor ID-4 (Homo sapiens), P47928; call rule not given here;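 note: a binder raises fluorescence above local background on the spot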
mut p53 react = mutant p53 pathway re-activators, primary screen, cell-based, SW480, luciferase, single point, HTS; SW480 PUMA-promoter luciferase, p53 mutant reactivation; activation, % at 9.98 µM; 1.5% of 28,000 active; in the data active = activation above about 52%; inconclusive = no clear call, values can overlap the other calls
STK33 kin inh = STK33 kinase inhibitors, primary screen, biochemical, luminescence, ADP-Glo, MBP substrate; Serine/threonine-protein kinase 33 (Homo sapiens), Q9BYT3; inhibition, % at 12.5 µM; 0.44% of 27,000 active; in the data active = inhibition above about 20%; inconclusive = no clear call, values can overlap the other calls
Target sequence (Q9BYT3 whole entry, looked up): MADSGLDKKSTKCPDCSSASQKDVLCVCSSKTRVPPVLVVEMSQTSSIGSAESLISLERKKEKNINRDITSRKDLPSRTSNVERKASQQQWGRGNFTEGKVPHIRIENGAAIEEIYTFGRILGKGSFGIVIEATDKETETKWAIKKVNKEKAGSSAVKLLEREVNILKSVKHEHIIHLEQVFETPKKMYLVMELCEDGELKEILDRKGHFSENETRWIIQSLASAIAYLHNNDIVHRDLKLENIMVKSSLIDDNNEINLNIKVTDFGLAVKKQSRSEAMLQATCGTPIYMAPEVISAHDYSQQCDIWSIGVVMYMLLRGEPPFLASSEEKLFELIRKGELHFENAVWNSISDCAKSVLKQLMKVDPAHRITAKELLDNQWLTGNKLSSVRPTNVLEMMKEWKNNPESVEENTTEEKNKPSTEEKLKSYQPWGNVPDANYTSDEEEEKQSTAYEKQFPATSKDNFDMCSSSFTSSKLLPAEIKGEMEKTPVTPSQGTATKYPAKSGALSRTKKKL
Starred values were filed as active, the others as inactive; i = inactive; ? = inconclusive; . = not tested or not shown; + = active, no number.

SMILES	ID4 binder	mut p53 react	STK33 kin inh
Cc1ccccc1-c1nc2cc(NC(=O)COc3ccc(Br)cc3)ccc2o1	i	74*	5
CCn1c(NCc2ccccc2O)nc2ccccc21	i	62*	-5
COc1cc(/C=C2/SC(=Nc3cc(C)cc(C)c3)NC2=O)cc(Br)c1OC	.	.	0
Cc1ccc2ccc(C(Nc3ccccn3)c3ccc(C(C)C)cc3)c(O)c2n1 (stereo unspecified)	i	-68	4
COC(=O)C1=C(N)C(C(=O)OC)=c2s/c(=C/c3ccccc3)c(=O)n2C1c1ccccc1 (stereo unspecified)	.	.	-1
O=C(COc1ccccc1)Nc1ccc2oc(-c3ccc(Cl)cc3Cl)nc2c1	i	0	-1
CC(=O)OCC1(C)CC2[C@]3(CO[C@@]24CCC2[C@@]5(C)CC[C@H](O[C@@H]6OC[C@@H](O)[C@H](O)[C@H]6O)[C@@](C)(CO)C5CC[C@@]2(C)[C@]4(C)C[C@H]3O)[C@@H](O)C1 (stereo partly specified)	.	.	-3
COc1ccc([C@@H]2CC(=O)c3c(O)cc(O)cc3O2)cc1O	.	40	1
C=C(C(=O)O)C(CCCCCCO)C(=O)O (stereo unspecified)	+	-5	-6
CCC(=O)N(C)C[C@@H]1Oc2cc(C#CC3CC3)ccc2S(=O)(=O)N([C@@H](C)CO)C[C@H]1C	+	1	.
OCC1(CO)COC(COc2ccccc2)=N1	+	2	.
Cc1cc(C)c(C)c(OCC(=O)Nc2ccccc2C(N)=O)c1	i	53*	0
CCC(SC1=NCCS1)C(=O)Nc1ccc(-c2nc3ccc(C)cc3s2)cc1 (stereo unspecified)	i	?	8
O=C(CSc1nnnn1-c1ccccc1)Nc1ccc(Br)c(Cl)c1	i	-9	-2
Cc1ccc2nc(SCc3nc4ccccc4n3C)[nH]c2c1	i	62*	0
C[C@@H]1CN([C@H](C)CO)C(=O)c2cc(-c3ccncc3)cnc2O[C@@H]1CN(C)C(=O)C1CCOCC1	+	13	.
CC(=O)N[C@H]1[C@H](O[C@H]2CC[C@@]3(C)C(CC[C@]4(C)C3CC=C3[C@@H]5CC(C)(C)CC[C@]5(C(=O)O)CC[C@]34C)C2(C)C)O[C@H](CO[C@@H]2OC[C@H](O)[C@H](O)[C@H]2O[C@@H]2OC[C@H](O)[C@H](O)[C@H]2O)[C@@H](O)[C@@H]1O (stereo partly specified)	.	.	-3
COc1ccc(NC(=O)COc2ccccc2[N+](=O)[O-])cc1Cl	i	135*	4
CCOC(=O)c1cc2c(NC(C)=O)c(C(=O)OCC)sc2nc1C(F)(F)F	.	.	0
O=c1cc(-c2ccc(O)c(O)c2)c2c(O[C@@H]3O[C@H](CO)[C@@H](O)[C@H](O)[C@H]3O)cc(O)cc2o1	i	7	-1
OC(COc1ccc(Cl)cc1)CSc1ccccn1 (stereo unspecified)	i	78*	4
CCOC(=O)c1sc2ncn(CC(=O)Nc3cccc(Br)c3)c(=O)c2c1C	i	-13	-2
Cc1cccc(Cl)c1OC(=O)c1cc(C(C)(C)C)nn1C	.	.	-2
C[C@H](CO)N1C[C@H](C)[C@H](CN(C)C(=O)Nc2ccccc2)Oc2ccc(NC(=O)CCCN(C)C)cc2C1=O	i	6	-1
O=C(Nc1cccnc1)c1nc2ncccn2n1	i	-1	.
SMILES	ID4 binder	mut p53 react	STK33 kin inh
CCC(C)[C@H]1C(=O)O[C@H](C(C)C)C(=O)N(C)[C@@H](C(C)C)C(=O)O[C@H](C(C)C)C(=O)N(C)[C@@H](C(C)C)C(=O)O[C@H](CC(C)C)C(=O)N1C (stereo partly specified)	.	.	-5
C[C@@H]1CN([C@@H](C)CO)C(=O)c2cc(NC(=O)CCCN(C)C)ccc2O[C@@H]1CN(C)S(=O)(=O)c1cccs1	.	.	0
O=[N+]([O-])c1nn(-c2ccc(Cl)cc2)n(O)c1=NCc1ccccn1	i	22	1
O=C(Nc1ccccc1C(=O)O)c1ncn[nH]1	i	8	2
CNC[C@@H]1Oc2ncc(C3=CCCCC3)cc2C(=O)N([C@H](C)CO)C[C@@H]1C	i	-1	.
Cc1ccc(NC(=O)COc2ccc(CO)cc2Br)cc1	i	-19	-3
CCOC(=O)Cc1nc(OCC(=O)c2ccc(F)cc2)cs1	i	9	.
O=C(CC1CCOCC1)Nc1ccc(I)cc1	i	63*	.
O=C(COc1ccc(Br)cc1CO)Nc1ccccc1	i	127*	2
O=S(=O)(N[C@@H]1CCCN(Cc2cccc(OCCO)c2)C1)c1ccc(-c2ccccc2)cc1	i	.	-1
COC(=O)C1C(=O)c2c([nH]c(C(=O)OC(C)C)c2C)CC1C (stereo unspecified)	i	?	.
Cc1ccc(NC(=O)c2cc(=O)[nH]c(=O)[nH]2)cc1	.	.	1
C=CCn1c(NCc2cc(C)ccc2O)nc2ccccc21	.	.	1
OCc1c[nH]c2ccccc12	i	-9	4

Source: PubChem BioAssay
